PubChem BioAssay AID1159577 (Broad Institute, 2015)
About 240 (18%) of roughly 1,300 compounds were called active. Not shown: some 8% with an inconclusive outcome. The rule behind the calls is not given here. A selection follows. Potency and affinity values are given separately.

Test: toxicity to human hepatoma HepG2 cells – cell-based, cherry-picked samples, cytotoxicity control, dose response (AID 1159577);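 note: 0% = neutral control wells and -100% = positive control wells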
Conditions: HepG2 cytotoxicity counterscreen, plate reader; series mostly up to 19.5 µM; activity change, negative = cytotoxicity: at the top concentration

SMILES	activity change, negative = cytotoxicity
CN(C)C(=O)c1cccc(-c2ccc3c(c2)[C@H]2[C@H](CCN2C(=O)C2CC2)[C@@H](CO)N3)c1	-3.67% (inactive)
C/C=C/c1ccc([C@@H]2[C@H](CO)N(CC3CCCC3)C23CN(C(=O)CC2CC2)C3)cc1	3.95% (inactive)
CCC(=O)N1CCC2(CC1)CN(S(=O)(=O)c1ccccc1)[C@@H](CO)c1[nH]c3cc(OC)ccc3c12	9.94% (inactive)
N#C[C@@H]1[C@H](c2ccccc2-c2cccc(F)c2)[C@H](CO)N1C(=O)C1CCCC1	10.2% (inactive)
C[C@H](CO)N1C[C@H](C)[C@H](CN(C)S(=O)(=O)c2cccs2)OCc2ccccc2-c2c(n(C)c3ccccc23)C1=O	23.9% (inactive)
C[C@@H]1CN([C@@H](C)CO)C(=O)c2cc(C#Cc3ccccc3)cnc2O[C@H]1CN(C)C(=O)CN(C)C	15.6% (inactive)
C[C@@H]1CN([C@@H](C)CO)C(=O)c2cc(C#Cc3ccccc3)cnc2O[C@H]1CN(C)C(=O)CCN1CCCCC1	-30.7% (inactive)
C[C@@H]1CN([C@H](C)CO)C(=O)c2cc(C#Cc3cccc(F)c3)cnc2O[C@@H]1CN(C)C(=O)C1CCCCC1	14.4% (inactive)
C[C@H]1CN([C@@H](C)CO)C(=O)c2cc(C#Cc3cccc(F)c3)cnc2O[C@@H]1CN(C)C(=O)C1CCCCC1	13.3% (inactive)
C[C@H](CO)N1C[C@H](C)[C@H](CN(C)C(=O)C2CCCCC2)Oc2ncc(C#Cc3cccc(F)c3)cc2C1=O	12.7% (inactive)
C[C@@H]1CN([C@H](C)CO)C(=O)c2cc(C#CCc3ccccc3)cnc2O[C@H]1CN(C)C(=O)C1CCC1	27.8% (inactive)
COc1cccc(C#Cc2cnc3c(c2)C(=O)N([C@H](C)CO)C[C@H](C)[C@@H](CN(C)C(=O)C2CCCCC2)O3)c1	13.6% (inactive)
COc1cccc(C#Cc2cnc3c(c2)C(=O)N([C@@H](C)CO)C[C@H](C)[C@@H](CN(C)C(=O)C2CCCCC2)O3)c1	-0.176% (inactive)
COCC(=O)Nc1ccc2c(c1)OC[C@H](C)N(Cc1ccncc1)C[C@H](C)[C@@H](OC)CN(C)C2=O	7.21% (inactive)
C[C@H](CO)N1C[C@H](C)[C@H](CN(C)C(=O)C2CC2)Oc2cc(C#Cc3ccccc3)ccc2S1(=O)=O	-10.6% (inactive)
C[C@@H]1CN([C@@H](C)CO)C(=O)c2c(c3ccccc3n2C)-c2ccccc2CO[C@H]1CN(C)Cc1cccc(C(=O)Nc2ccccc2N)c1	0.959% (inactive)
CO[C@H]1CN(C)C(=O)c2ccc(NS(=O)(=O)CC(F)(F)F)cc2OC[C@@H](C)N(Cc2nccs2)C[C@H]1C	23.1% (inactive)
COc1ccccc1-c1cccc(-c2nc(C(=O)Nc3nccs3)cc3c2[C@H](CCO)N(C(C)=O)C3)c1	3.78% (inactive)
C[C@@H]1CN([C@@H](C)CO)C(=O)c2ccccc2-c2ccccc2CO[C@H]1CN(C)C(=O)Nc1cccc(Cl)c1Cl	16.1% (inactive)
